# Results as given in PubChem BioAssay AID1220 (Sanford-Burnham Center for Chemical Genomics, 2008).
# Among all 190,000 compounds or so, about 1,300 (0.68%) were called active. For the sample, actives were picked, then their nearest neighbours and some compounds at random. Unmarked numbers belong to inactive results. Rule as the data show it: active = inhibition above about 50%; inactive = the rest.
# Target: Mannose-6-phosphate isomerase (Homo sapiens) (UniProt P34949)
# Test: MPI inhibition at elevated mannose 6-phosphate – biochemical, fluorescence intensity, high mannose 6-phosphate, primary screen (AID 1220)
# Conditions: recombinant PMI enzyme, coupled fluorescence intensity; at 20 µM; active compounds read high
# Chain of Mannose-6-phosphate isomerase (Homo sapiens) (P34949 whole entry, looked up): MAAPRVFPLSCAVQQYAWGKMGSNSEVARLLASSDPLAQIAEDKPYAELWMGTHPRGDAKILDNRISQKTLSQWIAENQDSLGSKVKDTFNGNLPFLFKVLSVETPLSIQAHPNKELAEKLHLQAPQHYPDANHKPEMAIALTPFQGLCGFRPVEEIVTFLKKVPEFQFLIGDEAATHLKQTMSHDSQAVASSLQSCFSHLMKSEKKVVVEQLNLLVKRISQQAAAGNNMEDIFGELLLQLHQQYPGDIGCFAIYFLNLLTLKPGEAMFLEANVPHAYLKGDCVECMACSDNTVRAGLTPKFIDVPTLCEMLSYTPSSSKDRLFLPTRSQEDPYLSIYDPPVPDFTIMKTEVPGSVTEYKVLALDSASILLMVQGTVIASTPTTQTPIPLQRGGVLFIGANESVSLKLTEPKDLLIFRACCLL
row,SMILES,inhibition
1,O=c1c(-c2nnc(SCc3ccc(Cl)cc3Cl)o2)cccn1Cc1ccccc1,7.2%
2,CN(C)NC(=S)Nc1ccc2nc(-c3ccccn3)c(-c3ccccn3)nc2c1,-38.7%
3,O=C1c2ccccc2-c2onc3ccc(NCc4ccco4)c1c23,58.1% (active)
4,COc1cccc(-c2nn3c(-c4cc(C)[nH]n4)nnc3s2)c1,-5.7%
5,CC(C)NC(=S)Nc1ccc2[nH]c(=O)[nH]c2c1,-22%
6,CCC(=O)NC(c1ccc(OC)c(OC)c1)c1cc(Cl)c2cccnc2c1O (stereo not drawn),41.1%
7,CC(C)CCNc1nc(N2CCCC2)c2c(c1C#N)CCN(C)C2,14.4%
8,CCN(Cc1ccncc1)S(=O)(=O)c1ccc(C(C)=O)cc1,-13.6%
9,CCCN1CCN(CCCNC(=O)CCNC(=O)Cn2ccc3ccccc3c2=O)CC1,-3.5%
10,COc1cc(OC)c2c(c1)C(=O)OC2,-32.4%
11,CCCCC(=O)Nc1cc2nn(-c3ccc(OC)cc3)nc2cc1C,10.9%
12,Cc1cccc(Nc2nc(-c3c(C)nc4ccccn34)cs2)c1,47%
13,CC(C)N1CCN(Cc2ccoc2)CC1CCO (stereo not drawn),-6.7%
14,Cc1ccc(C)c(N=Cc2ccc(-c3ccc([N+](=O)[O-])cc3)o2)c1,10.6%
15,Oc1ccc(Br)cc1C=Nc1ccc2c3c(cccc13)CC2,67.1% (active)
16,O=C(C/C=N/OCc1c(Cl)cccc1Cl)c1cnc(-c2ccccc2)s1,14.6%
17,CCCCn1c(=O)[nH]c2nc3cc(N)ccc3nc2c1=O,52.5% (active)

row,SMILES,inhibition
1,Nc1cc(Cl)ccc1Oc1ccccc1,-2.5%
2,CCC(=O)c1ccc(N2CCN(C(=O)c3cccc(F)c3)CC2)c(F)c1,7.7%
3,CCOC(=O)CNC(=O)CSc1nnc(SCC(=O)NCC(=O)OCC)s1,-6.4%
4,CC1(C)CC(=O)C=C(Nc2ccccc2O)C1,7.6%
5,CS(=O)(=O)N1CCN(c2ccc([N+](=O)[O-])c(SCc3ccco3)c2)CC1,43.6%
6,Cc1nc2ccc3[nH]snc3c2n1,2.6%
7,Cc1cccc(C(=O)NCCN(C)C)c1,3%
8,Clc1ccc(CCNc2nc3ccccc3s2)cc1,1.2%
9,Cc1cccc(NCc2ccccc2O)c1C,25.8%
10,Cc1cccc(N2C(=O)c3cccc(Oc4ccc(Cl)cc4)c3C2=O)c1,13.8%
11,Cc1ccc(S(=O)(=O)/N=C2/C=C(C3C(=O)CC(C)(C)CC3=O)C(=O)c3ccccc32)cc1,-3.6%
12,Nc1nonc1N1CCCCC1,13.1%
13,CCC12CN3CC(CC)(CN(C1)C3c1c(O)ccc3ccccc13)C2=O (stereo not drawn),27.9%
14,O=C(O)[C@@H]1[C@@H]2C[C@@H]2CN1c1ncccc1[N+](=O)[O-],65.1% (active)
15,Nc1ccc2ncccc2c1N,49.6%
16,CCOc1cc(N2CCOCC2)c(OCC)cc1NC(=O)c1cc(C)cc(C)c1,40.8%
